Laboratory results reported in PubChem BioAssay AID624404 (Broad Institute, 2012).
Hit rate of the full screen: of about 1,800 compounds, about 710 (39%) were called active. Roughly 28% stayed inconclusive and do not appear here. Only a sample is shown. Potency and affinity values are given separately. A number with no mark means an inactive call.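 Rule for the calls: active = luciferase signal rise whose fitted curve crosses a set activity limit at or below the top valid tested dose; inconclusive = flat fit with 30 to 70% rise, or poor fit; inactive = signal falling, flat within 30%, or crossing above top dose.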

Assay: luciferase activators in glycosylation-insensitive reporter cells, dose response, counter-screen for N-linked glycosylation inhibitor project, D54 LucT cells, luminescence, cherry pick (AID 624404);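 note: 0% = median neutral control signal and 100% = twice that signal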
Conditions: D54 LucT luciferase reporter counterscreen, 24 h; series mostly up to 19.5 µM; activity increase (luciferase signal): at the top concentration

| SMILES | activity increase (luciferase signal) |
| --- | --- |
| N#CCC(CNc1ncc(C(F)(F)F)cc1Cl)OC(=O)c1ccc(Cl)cc1Cl (stereo not drawn) | 13.4% |
| C/C(=N/NC(=O)c1cccs1)c1ccc(NC(=O)COc2ccc(Cl)cc2Cl)cc1 | 13.5% |
| CCOc1ccc(Br)cc1C1=NN(C(C)=O)C(c2ccc([N+](=O)[O-])s2)O1 (stereo not drawn) | 30% |
| CN(C)S(=O)(=O)c1ccc(N2CCCC2)c(C(=O)Nc2ccccc2)c1 | 4.45% |
| O=C(Nc1cccc(F)c1)c1cc(S(=O)(=O)N2CCOCC2)ccc1N1CCCC1 | 5.41% |
| COc1ccc(S(=O)(=O)Nc2cc3c(cc2C(C)=O)OCO3)cc1 | 40.6% |
| CN(C)S(=O)(=O)c1ccc(N2CCCC2)c(C(=O)Nc2cccc(F)c2)c1 | 17.2% |
| CC1=C(n2ccnc2)CCC1=O | 20.5% |
| O=C1CC(c2ccccc2F)c2cc3c(cc2N1)CCC3 (stereo not drawn) | 32.1% |
| CC(C)(C)c1nnc2sc(SCC(=O)c3ccc4c(c3)OCCO4)nn2c1=O | -0.962% |
| CN(C)CCc1cc2c(c3c1ccc1ccccc13)OCO2 | -9.59% |
| COc1ccccc1C1CC(=O)Nc2cc3c(cc21)OCCO3 (stereo not drawn) | 7.01% |
| COC(=O)c1sc(N)c(C(=O)OC)c1COC(=O)c1c(C)noc1C | 41.7% |
| Cc1[nH]c2ccc(C(=O)OC(C)C(=O)NCc3ccccc3)cc2c1C (stereo not drawn) | 20.7% |
| COc1cccc(-c2nc(N3CCN(C)CC3)c3ccccc3n2)c1O | 30.5% |
| O=C(CNc1cccc2ccccc12)N/N=C/C(Br)=C/c1ccccc1 | 33.3% |
| O=C(N/N=C/C(Br)=C/c1ccccc1)c1cc(-c2ccco2)[nH]n1 | 31.3% |
| Cc1nc2c3cc(F)ccc3n(Cc3ccc(F)cc3)c2s1 | 23.6% |
| CCCn1nc(C(=O)N2CC(=O)Nc3ccccc32)c2ccccc2c1=O | 30.2% |
| CCOc1ccc2nc(NCCNC(=O)Nc3cccc(C)c3)c(C#N)cc2c1 | 12.9% |
| COc1ccc2nc(SCC(=O)NC3CCCC3)c(C)cc2c1 | 34.9% |
| OCCNc1c2ccccc2nc2ccccc12 | -24% |
| Cc1cc(/C=C2\Sc3ccccc3N2C)cc(C)[n+]1CC1CCCO1 (stereo not drawn) | -30.6% |
| COc1ccc(C(=O)C=Cc2ccc(OCc3ccccc3)c(OC)c2)cc1OC | 45.9% |
| CC[C@H](C)[C@H](NC(=O)c1ccc(Cl)cc1)C(=O)OCC(=O)c1ccc2c(c1)NC(=O)CO2 | -25.4% |
| O=C(/C=C/c1cccnc1)c1ccc(F)c(F)c1 | 12.5% |

| SMILES | activity increase (luciferase signal) |
| --- | --- |
| CC(C)CC(NC(=O)c1ccc(Cl)cc1)C(=O)OCC(=O)c1ccc2c(c1)NC(=O)CO2 (stereo not drawn) | 19.6% |
| C=CCn1cccc(/C=C/C(=O)c2ccc(C(C)(C)C)cc2)c1=S | -49.2% |
| CNc1ccc(Br)cc(C(=O)/C=C/c2ccc(Cl)cc2Cl)c1=O | 11.2% |
| Cc1ccc(-c2nn(-c3ccccc3)cc2NC(=O)CCl)cc1 | -50% |
| Cc1ccc(C(=O)CSc2nn3c(=O)c(C(C)(C)C)nnc3s2)cc1 | 23.5% |
| COc1ccccc1-c1cc(NC=O)c2ncc(-c3cccc(C(C)=O)c3)n2c1 | -15.7% |
| Nc1ccc(-c2cc(NC=O)c3ncc(-c4cccc(C(F)(F)F)c4)n3c2)cn1 | 7.33% |
| CN(C)C(=O)c1cccc(-c2cnc3c(NC=O)cc(-c4ccccc4Cl)cn23)c1 | 51.8% |
| COc1ccc(F)cc1-c1cc(NC(C)=O)c2ncc(-c3cc(OC)c(OC)c(OC)c3)n2c1 | -10.8% |
| CCOc1cc(S(=O)(=O)NCc2ccc(OC)cc2)c(OCC)cc1-n1cnnn1 | 29% |
| Oc1ccc(N=Nc2ccccc2)o1 | 15.2% |
| O=C(Nc1cccc(C(F)(F)F)c1)c1sc(Cl)nc1C(F)(F)F | -21.3% |
| O=C(CNC(=O)N1CC(=O)Nc2ccccc21)NCCCc1ccccc1 | 37.6% |
| CC(C)c1ccc(NC(=O)[C@@H](NC(=O)N2CC(=O)Nc3ccccc32)C(C)C)cc1 | 49.1% |
| Cn1ncc2c(O/N=C(\N)c3ccc(C(F)(F)F)cc3)ncnc21 | 9.8% |
| CC(/C=N/NC(=O)c1cc(-c2ccc(C)s2)[nH]n1)=C\c1ccccc1 | 57% |
| CN(C)CCCN1C(=O)c2cccc3cccc(c23)C1=O | 66.1% |
| Cc1cc(NC(=O)COC(=O)c2ccc(S(=O)(=O)N3CCCc4ccccc43)cc2)no1 | -2.94% [at 5 µM] |
| CCOc1ccccc1C1CC(=O)Nc2cc3c(cc21)OCCO3 (stereo not drawn) | -7.85% |
| CCOC(=O)Cc1csc(/N=C/c2c(O)n(-c3ccc(C)c(C)c3)c(=O)c3ccccc23)n1 | 48.7% |
| Cc1cc(O)c(NC(=O)c2cc([N+](=O)[O-])ccc2Cl)cc1C | 5.97% |
| CC(=O)Nc1sc(C)c(C)c1C(=O)OCC(=O)Nc1cccc(C)c1 | 35.9% |
| CC(=O)Nc1sc(C)c(C)c1C(=O)OCC(=O)N(CC(C)C)c1c(N)n(Cc2ccccc2)c(=O)[nH]c1=O | -15.8% |
| O=C1c2cccc3cccc(c23)C(=O)N1CC1CCN(CC(O)COCc2ccc3c(c2)OCO3)CC1 (stereo not drawn) | -18.8% |
| CN(C)c1ccc(C(C[N+](=O)[O-])c2c(N)n(C)c(=O)n(C)c2=O)c(F)c1C#N (stereo not drawn) | -29.9% |
| Cc1ccc(-c2cnc(C3CC3)o2)cc1S(=O)(=O)Nc1ccccc1 | 28.3% |

| SMILES | activity increase (luciferase signal) |
| --- | --- |
| COc1ccc(Oc2ccc(/C=C/C(=O)c3cccc(OC)c3)cc2[N+](=O)[O-])cc1 | -28.9% |
| CCNc1ccc(Br)cc(C(=O)/C=C/c2ccc(Cl)cc2)c1=O | -4.89% |
| Cc1[nH]nc2c1C(c1cccc(O)c1)C1=C(CC(C)(C)CC1=O)N2 (stereo not drawn) | -7.35% |
| O=C(NCCc1ccc(F)cc1)c1coc(=O)c(Br)c1 | 14.3% |
| Cc1cc(NC(=O)CSc2nc(-c3ccco3)cc(C(F)(F)F)n2)no1 | 26.8% |
| COc1ccc(CCn2c(=N)c(C(=O)NCc3ccco3)cc3c(=O)n4ccccc4nc32)cc1OC | -3.36% |
| Cc1cccc2[nH]c3c(N4CCC5(CC4)OCCO5)ncnc3c12 | 17% |
| COC(=O)c1cc(=O)n(Cc2ccc3c(c2)OCO3)c(=Nc2ccc(F)c(Cl)c2)s1 | -55.3% |
| COc1ccc(CNC(=O)C2Cc3c(-c4ccc5c(c4)OCO5)ccnc3O2)cc1OC (stereo not drawn) | 41.1% |
| COc1cccc2nc3c(C(=O)NCCN(C)C)cccc3cc12 | -3.74% |
| COc1ccc(-c2nc3c(C(=O)NCCN(C)C)cccc3c3ccccc23)cc1 | 22.2% |
| CCN(c1ccccc1)S(=O)(=O)c1ccc(C(=O)NC2CCN(Cc3ccccc3)CC2)cc1 | -0.543% |
| Nc1nc(=S)c2ncn(C3OC(CO)C(O)C3O)c2[nH]1 (stereo not drawn) | 23.6% |
| COC(=O)Nc1ccc(S(=O)(=O)N2CCCc3ccccc32)cc1 | -15.6% |
| O=C1CCCN1c1ccc(S(=O)(=O)Nc2ccc3c(c2)OCCO3)cc1 | 35.6% |
| COC(=O)c1ccc(S(=O)(=O)N2CCc3ccccc32)cc1 | 47.4% |
| Cc1nc([N+](=O)[O-])c(Sc2nc3ccccc3[nH]2)n1Cc1ccccc1 | 19.7% |
| COc1ccc(OC)c(NS(=O)(=O)c2ccc(SC)cc2)c1 | 16.3% |
| O=C1/C(=C/c2ccccc2)CCc2ccc(Cl)nc21 | 29.5% |
| c1cc2c3c(cccc3c1)C(N1CCCCC1)=N2 | -6.38% |
| Nc1c(N(CCC2=CCCCC2)C(=O)COc2ccc(F)cc2Cl)c(=O)[nH]c(=O)n1Cc1ccccc1 | -73.5% |
| COc1ccc(-c2cc(C(F)F)n3ncc(C(=O)N4CCc5ccccc54)c3n2)cc1 | -4.74% |
| O=c1cc(-c2ccccc2)[nH]n1-c1nc2ccccc2[nH]1 | -17.5% |
| CCCCCc1ccc(OCCC[n+]2ccccc2)c(CCCCC)c1 | -63.6% |
| Cc1cnc(C(=O)OCC(=O)NC2CCCCCCC2)cn1 | 49.4% |
| NC(=O)[C@H]1CC2(CC(c3cccc(NC(=O)COc4ccc(Cl)cc4)c3)=NO2)CN1C(=O)C(c1ccccc1)c1ccccc1 (stereo partly drawn) | -31.4% |

| SMILES | activity increase (luciferase signal) |
| --- | --- |
| O=C(N/N=C\c1cccnc1)c1cc(-c2ccccc2)nc2c(Cl)cccc12 | -40.5% |
| COc1ccc(NC(=O)c2nc(C)c(C3(C)CC(c4ccccc4)=NO3)s2)cc1 (stereo not drawn) | 21.9% |
| CCOC(=O)c1c(C)nc2sc3c(=O)n(-c4ccc(C)cc4)cnc3c2c1-c1ccc(OC)cc1 | 1.25% |
| CCOC(=O)C1=C(Cc2ccc(F)cc2)C(=O)c2ccccc2C1=O | 39% |
| COc1ccc(Cn2c(=O)cc(N)n(-c3ccccc3C)c2=O)cc1 | 45.7% [at 5 µM] |
| COC(=O)c1ccccc1NC(=O)Cn1nnc(-c2ccc(OC)cc2)n1 | 41% |
| CC(C)CN(C(=O)COC(=O)CCSc1ccc(Cl)cc1)c1c(N)n(Cc2ccccc2)c(=O)[nH]c1=O | 0.545% |
| CCOc1ccc(OCC(=O)N(CCC2=CCCCC2)c2c(N)n(Cc3ccccc3)c(=O)[nH]c2=O)cc1 | -36.8% |
| COc1ccc(-c2cc(-c3ccccc3)c(C#N)c(S(C)=O)n2)cc1 (stereo not drawn) | -12.6% |
| CCCn1c(CN2CCN(C(=O)OCC)CC2)nc2cc(NC(=O)CC)ccc21 | 23% |
| CN1CCN(CC(=O)Nc2cc(N(C)C)nc3ccccc23)CC1 | 15.8% |
| Cc1cc(Br)cc2c(C(=O)Nc3c(C)n(C)n(-c4ccccc4)c3=O)cc(-c3cccs3)nc12 | 22.6% [at 5 µM] |
| CC(C)(C)NCC(O)CON=C1c2ccccc2-c2ccccc21 (stereo not drawn) | -11.5% |
| Cc1ccccc1OCCOC(=O)c1c(-c2ccccc2)noc1C | 5.79% |
| Cc1ccc(-c2cc(C(F)F)n3ncc(C(=O)N4CCc5ccccc54)c3n2)cc1 | -8.28% |
| CC(C)Oc1ccccc1C1CC(=O)Nc2cc3c(cc21)OCO3 (stereo not drawn) | 13% |
| CCOc1cccc2sc(Nc3nc4ccc(NC(C)=O)cc4s3)nc12 | -31.6% |
| Cc1cc(C)c2c(N)c3ccccc3nc2n1 | 3.64% |
| CCc1ccc2nc3nc(C)cc(C)c3c(N)c2c1 | -2.78% |
| COC(=O)C1=C(C(=O)OC)[C@@H]2N(Cc3ccccc3)c3ccccc3[C@@]23C[C@@H](C(=O)OC)N(C(=O)c2cc(C)oc2C)C3=N1 | 2.73% |
| C=CCN1c2ccccc2[C@]23C[C@@H](C(=O)OC)N(C(=O)c4ccc(Br)cc4)C2=NC(C(=O)OC)=C(C(=O)OC)[C@H]13 | -7.77% |
| CCCOC(=O)c1[nH]c2c(c1C)C(=O)CC(c1cccs1)C2 (stereo not drawn) | -7.69% |
| COc1cc(/C=C2/C(=O)N(C)C(=S)N2C)ccc1OCc1cccc(F)c1 | -47.8% |
| COc1cc2c3c(cccc3c1)C(=O)N(CCN1CCCC1)C2=O | 0.522% |
| COc1ccc(/C=C2\SC(=S)N(CCC(=O)NC3CCCC3)C2=O)cc1OC | -13.3% |
